This note sets out measurements from PubChem BioAssay (EPA / NIEHS).

A short description of assay [1]: CCTE_Shafer_MEA_acute_per_network_burst_spike_number_std: CCTE's Neural Acute Assay for Standard Deviation of Number of Spikes in a Network Burst, Shafer Lab (AID 2284020).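 Note: fitted for decrease in spike-number SD versus DMSO so actives lower it.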 The essentials: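 Acute MEA exposure, rat cortical neurons, 0.03-40 uM. Per-well % change versus own baseline; DMSO as negative control.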
The nature of assay [2]: CCTE_Shafer_MEA_acute_per_network_burst_electrodes_number_mean: CCTE's Neural Acute Assay for Mean Number of Electrodes in a Network Burst, Shafer Lab (AID 2284021).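 Note: curves fitted for decreases only so hits reduce electrodes per burst.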 The essentials:
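Rat primary cortical neurons on 48-well MEAs, DIV 13 or 15, were treated at 0.03-40 uM. Spikes were detected at 8x rms noise and recorded at 37 C. The mean electrodes per network burst in a 40 min exposure recording was expressed as percent change from a 40 min baseline.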

Assay [3] in a line: CCTE_Shafer_MEA_acute_network_burst_percentage: CCTE's Neural Acute Assay for Percentage of Network Bursts, Shafer Lab (AID 2284022).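 Note: curves fitted for loss so actives lower network burst percentage.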 An outline of the steps: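 Rat primary cortical neuron networks on 48-well MEA plates, DIV 13 or 15, treated acutely with compound (0.03-40 uM, at least three wells). Percent of spikes within network bursts compared between 40-min recordings before and during exposure at 37 C, expressed as percent change.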

Assay [4] can be described thus: CCTE_Shafer_MEA_acute_cross_correlation_area: CCTE's Neural Acute Assay for Area of Cross Correlation, Shafer Lab (AID 2284024).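 Note: curves fitted for loss of cross-correlation area so actives lower synchrony.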 The essentials:
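Rat primary cortical neurons on 48-well MEA, DIV 13 or 15; compounds 0.03-40 uM. Baseline and post-exposure 40 min recordings at 37 C; percent change in area under pooled inter-electrode cross-correlation near zero lag, relative to DMSO.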

Assay [5] in a line: CCTE_Shafer_MEA_acute_cross_correlation_HWHM: CCTE's Neural Acute Assay for Cross Correlation at Half Width at Half Maximum, Shafer Lab (AID 2284026).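 For outcome: spontaneous network firing of rat primary cortical neurons on multiwell microelectrode arrays.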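 Note: percent change per well from pre-dose baseline in spike cross-correlogram half width; hits are a decrease in cross-correlogram half width relative to DMSO.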 An outline of the steps:
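Rat primary cortical neurons on 48-well MEA plates; 40-min baseline and 40-min post-exposure recordings at 37 C on DIV 13 or 15, compounds 0.03-40 uM. Spikes detected at 8x rms noise; percent change in cross-correlogram HWHM per well vs baseline.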

Assay [6] can be described thus: CCTE_Shafer_MEA_acute_synchrony_index: CCTE's Neural Acute Assay for Synchrony, Shafer Lab (AID 2284027).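 Note: network synchrony index of spontaneous spiking in primary rat cortical neurons on MEAs; fitted for loss of signal so actives lower synchrony relative to DMSO.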 The essentials:
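Plates equilibrated 20 min at 37 C, baseline recorded 40 min, compound (0.03-40 uM) added, then 40 min more recorded. Cells: primary rat cortical neurons, DIV 13 or 15. Per-well synchrony index change analysed in negative direction against DMSO.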

A short description of assay [7]: CCTE_Deisenroth_AIME_384WELL_CTox_Active: Cytotoxicity Assessment (CTOX) in CCTE's 384-well Estrogen Receptor Transactivation Assay with AIME metabolic competence (metabolism positive), Deisenroth Lab (AID 2284037; active = hit-call score of the fitted dose curve at least 0.9, where 1 is the maximum;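 note: chemicals first conditioned 2 h by alginate-bound induced rat liver S9 before cells; activity means signal loss indicating cell death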). An outline of the steps: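 VM7Luc4E2 breast cells received medium pre-incubated 2 h with chemical over alginate microspheres holding induced male Sprague Dawley rat liver S9; viability read 24 h later by protease-substrate fluorescence. Loss of signal, bidirectional fit, 0.002–200 uM.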

Assay [8] in a line: CCTE_Deisenroth_AIME_384WELL_CTox_Inactive: Cytotoxicity Assessment (CTOX) in CCTE's 384-well Estrogen Receptor Transactivation Assay without AIME metabolic competence (metabolism negative), Deisenroth Lab (AID 2284039; active = hit-call score of the fitted dose curve at least 0.9, where 1 is the maximum;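 note: cell viability via live-cell protease substrate cleaved to fluorescent probe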). The essentials: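 Fluorescent protease-substrate viability readout after 24 h exposure of VM7Luc4E2 cells to conditioned medium. Chemicals (0.002–200 uM) first sat 2 h over alginate-water beads, no S9. Data fitted bidirectionally, loss of signal meaning viability loss.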

Assay [9] can be described thus: CCTE_Shafer_MEA_dev_per_burst_spike_percent: CCTE's Neural Network Formation Assay for Percent of Spikes in a Burst, Shafer Lab (AID 2284032).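 For AC50: fitted as a decrease in burst spike percentage below DMSO baseline.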 The essentials: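 Value is trapezoidal AUC over recordings on days 5, 7, 9 and 12 of the well-mean fraction of spikes falling in single-electrode bursts; rat cortical cultures exposed continuously from plating, treatment renewed DIV 5 and 9, fitted downward against DMSO.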

Assay [10] is described as follows: CCTE_Shafer_MEA_dev_active_electrodes_number: CCTE's Neural Network Formation Assay for Number of Active Electrodes, Shafer Lab (AID 2284040; active = hit-call score of the fitted dose curve at least 0.9, where 1 is the maximum;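 for AC50: potency for loss of active electrodes versus DMSO so lower counts are hits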). An outline of the steps: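 Counts electrodes per well firing at least 5 spikes/min, recorded on days 5, 7, 9 and 12 in rat cortical cultures dosed continuously from plating (treatment refreshed DIV 5, 9). Value is the area under the curve over recordings, fitted downward relative to DMSO.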

The nature of assay [11]: CCTE_Shafer_MEA_dev_burst_rate: CCTE's Neural Network Formation Assay for Burst Rate, Shafer Lab (AID 2284042).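 For AC50: potency for loss of burst rate below DMSO control.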 The essentials: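 Exposure ran continuously over 12 days of network development in rat cortical cultures, with compound refreshed during full media changes on DIV 5 and 9. Single-electrode bursts per recording time, well-mean over active electrodes, trapezoidal AUC across days 5–12, fitted downward relative to DMSO.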

Assay [12] can be described thus: CCTE_Shafer_MEA_dev_burst_duration_mean: CCTE's Neural Network Formation Assay for Mean Burst Duration, Shafer Lab (AID 2284045).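 For AC50: curve fitted for loss meaning shorter burst duration than DMSO.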 An outline of the steps:
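Network-formation assay in primary rat cortical neurons; treatment spans twelve days of development. Mean burst duration per well is integrated by trapezoidal AUC and fitted in the loss-of-signal direction against DMSO baseline.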

The nature of assay [13]: CCTE_Shafer_MEA_dev_interburst_interval_mean: CCTE's Neural Network Formation Assay for Mean Interburst Interval, Shafer Lab (AID 2284046).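 Note: well-mean interburst interval of bursting electrodes as AUC over four recording days; curve fitted for decrease in interburst interval relative to DMSO.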 The essentials:
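Primary rat cortical neurons on PEI-coated 48-well MEA plates (laminin added with cells at plating) (16 electrodes/well), exposed from plating day 0 with renewal at DIV 5 and 9. Mean inter-burst interval averaged over bursting electrodes, AUC across days 5, 7, 9, 12; DMSO baseline.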

Assay [14] is described as follows: CCTE_Shafer_MEA_dev_inter_network_spike_interval_mean: CCTE's Neural Network Formation Assay for Mean Inter-network Spike Interval, Shafer Lab (AID 2284047).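 For AC50: potency for a decrease in mean inter-network spike interval below DMSO.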 The essentials:
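Mean time between consecutive network-spike peaks, recorded extracellularly (adaptive spike detection) on DIV 5, 7, 9 and 12, summarized as trapezoidal AUC. Rat cortical cultures on MEAs dosed continuously days 0–12, re-dosed at feeds; loss-of-signal fit relative to DMSO.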

A short description of assay [15]: CCTE_Shafer_MEA_dev_network_spike_number: CCTE's Neural Network Formation Assay for Number of Network Spikes, Shafer Lab (AID 2284048).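 For AC50: fit as a loss of signal meaning fewer network spikes than DMSO.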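 Note: synchronized bursts across electrodes counted on days 5 7 9 12 and integrated as AUC.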 An outline of the steps: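 Extracellular recordings from 16-electrode wells track network formation in rat cortical cultures under continuous treatment from plating. The endpoint is network spike number, expressed as AUC across DIV 5–12 relative to DMSO vehicle.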

A short description of assay [16]: CCTE_Shafer_MEA_dev_network_spike_duration_std: CCTE's Neural Network Formation Assay for Standard Deviation of Network Spike Duration, Shafer Lab (AID 2284052).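 Note: hits are decreases in network spike duration SD versus DMSO vehicle.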 The essentials:
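Network spike duration variability was collapsed across recordings on days 5, 7, 9 and 12 by trapezoidal area-under-curve and fitted downward against DMSO. Cultures were rat cortical neurons on PEI-coated MEA plates, dosed continuously from plating, refed with compound DIV 5/9.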

Another assay relates to DIO2 (gene 1734). In words: CCTE_GLTED_hDIO2: CCTE's human Deiodinase 2 (DIO2) Inhibition Assay, Great Lakes Toxicology and Ecology Division (GLTED) Lab (AID 2284050; active = hit-call score of the fitted dose curve at least 0.9, where 1 is the maximum). The essentials: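 Inhibition is judged by reduced iodide release: uninhibited human DIO2 frees iodide from substrate over 3 h, measured afterward by Sandell-Kolthoff colorimetry. Iodinated chemicals or nitrite, iron and thiocyanate may interfere.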

Assay [17] concerns the target Estrogen receptor (Homo sapiens) (UniProt P03372). As to the kind of experiment: CCTE_Deisenroth_AIME_384WELL_LUC_Active: CCTE's 384-well Estrogen Receptor Transactivation Assay with AIME metabolic competence (ERTA luciferase; metabolism positive), Deisenroth Lab (AID 2284030; active = hit-call score of the fitted dose curve at least 0.9, where 1 is the maximum). The essentials: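 Chemicals (10-point, 0.002-200 uM) were first incubated 2 hours with alginate-immobilized induced male Sprague Dawley rat liver S9. The conditioned medium was then applied to VM7Luc4E2 cells for 24 hours, with ER luciferase induction read by luminescence relative to 17beta-estradiol.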

The target is the same in assay [18]. In words: CCTE_Deisenroth_AIME_384WELL_LUC_Inactive: CCTE's 384-well Estrogen Receptor Transactivation Assay without AIME metabolic competence (ERTA luciferase; metabolism negative), Deisenroth Lab (AID 2284038; active = hit-call score of the fitted dose curve at least 0.9, where 1 is the maximum;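 note: hits raise estrogen receptor luciferase signal so potencies reflect agonists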). An outline of the steps: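 VM7Luc4E2 ER transactivation, luciferase bioluminescence after 24 h, using medium pre-incubated 2 h with S9-free alginate microspheres. Concentrations 0.002–200 uM; gain of signal fitted relative to 17beta-estradiol.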

Several values for one entry are separate records, joined by “and”; a condition that tells them apart may be missing. Equal entries are not always repeated. Inconclusive results are not listed. Some compounds were tested as several samples or in several runs, with calls that do not always agree. Activity calls are given as the source filed them. Rule for the calls, unless noted: active = hit-call score of the fitted dose curve at least 0.9, where 1 is the maximum; inactive = score below 0.9.

Sequence of Estrogen receptor (Homo sapiens) (P03372 whole entry, looked up): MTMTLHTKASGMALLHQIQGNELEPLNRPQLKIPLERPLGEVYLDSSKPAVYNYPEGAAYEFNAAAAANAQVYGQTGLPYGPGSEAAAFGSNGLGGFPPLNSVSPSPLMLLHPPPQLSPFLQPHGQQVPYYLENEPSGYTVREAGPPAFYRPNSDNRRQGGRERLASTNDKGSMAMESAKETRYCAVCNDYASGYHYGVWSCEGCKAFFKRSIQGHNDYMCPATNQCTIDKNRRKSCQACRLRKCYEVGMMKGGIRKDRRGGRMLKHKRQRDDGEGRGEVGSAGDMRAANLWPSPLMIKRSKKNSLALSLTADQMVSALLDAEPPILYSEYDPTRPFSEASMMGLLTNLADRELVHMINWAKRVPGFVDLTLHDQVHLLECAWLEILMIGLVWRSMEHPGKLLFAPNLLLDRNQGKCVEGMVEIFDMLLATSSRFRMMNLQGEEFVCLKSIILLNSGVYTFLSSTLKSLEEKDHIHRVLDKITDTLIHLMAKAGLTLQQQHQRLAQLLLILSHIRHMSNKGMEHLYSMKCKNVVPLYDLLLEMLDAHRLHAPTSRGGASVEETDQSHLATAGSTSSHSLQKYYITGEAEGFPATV

As a reminder, the AC50 is the concentration at which the activity in the assay is half-maximal. Regarding `N#CSCSC#N`, the compound was called inactive in assay [1], in assay [2], in assay [4], in [5], in assay [7] and in assay [8]. The concentration at half-maximal activity (AC50) in [3] is 30.5 µM (active); in assay [6], 28.4 µM (active).

`CCc1cccc(C)c1N(C(=O)CCl)C(C)COC` (stereo unspecified): the AC50 in assay [1] is 10.8 µM (active); in [2], 5.76 µM (active); in [3], 21.9 µM (active); in [5], 26.9 µM (active); in assay [6] it was 8.13 µM (active). Further, in assay [4], the outcome was inactive.

On to `CSC1=N[C@@](C)(c2ccccc2)C(=O)N1Nc1ccccc1`, for which the half-maximal activity concentration (AC50) is 30.8 µM (active) in [1]; 22.1 µM (active) in assay [3]; 29.8 µM (active) and 18.1 µM (active) in assay [5]; 20 µM (active) and 22.8 µM (active) in assay [6]. For the same compound, the outcome in [1], in [2], in [3], in assay [4], in assay [9] and in assay [10] was inactive. The compound was called inactive in assay [11], in assay [12], in assay [13], in assay [14], in [15] and in assay [16].

In the case of `COP(=O)(NC(C)=O)SC` (stereo unspecified), the AC50 was 0.299 µM (active) in [1] and 0.804 µM (active) in assay [6]. The result in assay [1], in [2], in [3], in [4], in assay [5] and in [6] was inactive. Also, the call in assay [9], in assay [7], in [8], in assay [10], in assay [11] and in assay [12] was inactive. The result in assay [13], in [14], in assay [15] and in assay [16] was inactive.

Consider `C[Si](Cn1cncn1)(c1ccc(F)cc1)c1ccc(F)cc1`, for which the compound was called inactive in assay [1], in assay [2], in [9], in assay [11], in [12] and in assay [13]. Besides, the outcome in assay [14], in assay [15] and in [16] was inactive. The half-maximal activity concentration (AC50) in assay [3] was 20 µM (active); in assay [4], 1.67 µM (active); in assay [5] it was 34.5 µM (active); in assay [6], 4.26 µM (active); in assay [10], 4.26 µM (active).

`CCOP(=S)(Oc1cnc(C(C)(C)C)nc1)OC(C)C` (stereo unspecified): the half-maximal activity concentration (AC50) was 28 µM (active) in [1]; 20 µM (active) in [2]; 24.6 µM (active) in assay [3]; 26.9 µM (active) in assay [5]; 31 µM (active) in assay [6]; 89.1 µM (active) and 12.9 µM (active) in [9]. Moreover, the AC50 is 93.2 µM (active) and 14.9 µM (active) in assay [10]; 14.3 µM (active) in assay [11]; 50 µM (active) and 16.6 µM (active) in [13]; 14.8 µM (active) in assay [15]. Moreover, the compound was called inactive in assay [4], in assay [11], in [12], in assay [14], in [15] and in assay [16].

Regarding `C=C(C)[C@H]1Cc2c(ccc3c2O[C@@H]2COc4cc(OC)c(OC)cc4[C@@H]2C3=O)O1`, the compound was called inactive (in assay [1]; in assay [2]; in assay [3]; in [4]; in the assay on DIO2 (gene 1734)). The half-maximal activity concentration (AC50) in assay [5] is 30.7 µM (active); in assay [6], 20 µM (active); in [9], 24.4 nM (active) and 20.6 nM (active); in [10], 25.2 nM (active) and 14.1 nM (active); in [11] it was 17.3 nM (active) and 6.73 nM (active); in assay [12] it was 29.8 nM (active) and 31 nM (active). For the same compound, the AC50 in assay [13] was 41.4 nM (active) and 31.6 nM (active); in [14], 20.1 nM (active) and 26.2 nM (active); in [15], 14 nM (active) and 10.7 nM (active); in assay [16], 27.7 nM (active) and 14.6 nM (active).

Regarding `COP(=O)(OC)SCn1c(=O)oc2cc(Cl)cnc21`, in assay [17], the compound was called inactive.

With `CCCCOC(=O)[C@@H](C)Oc1ccc(Oc2ccc(C#N)cc2F)cc1`, the call in assay [17] and in assay [18] was inactive.
